hcDAF12 agonist = H. contortus DAF-12 activation, primary screen; actives 1.4% (n = 370,000); HEK293 hcDAF-12 lit1-tk-luc reporter, luminescence; 0% DMSO, 100% Δ7-dafachronic acid; activation, % at 6.8 µM; AID 652067;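 active = activation above the mean of all tested compounds plus 3 SD, cut at about 5.5% in these data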;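 note: 100% = response to 3 µM Δ7-dafachronic acid high control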
ssDAF-12 act = activates DAF-12 receptor from parasite S. stercoralis; actives 1% (n = 370,000); HEK293 ssDAF-12/GRIP1 lit1-tk-luc reporter, luminescence; % of 3 µM dafachronic acid response; activation, % at 6.8 µM;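 active = activation above the mean over all tested compounds plus 3 SD, cut at about 0.9% in these data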;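 note: 0% = DMSO-only wells and 100% = 3 µM delta7-dafachronic acid wells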
DAX1 inh-1 = inhibitors of DAX1 repression of SF-1 activated StAR promoter. actives 1.1% (n = 370,000). HEK293T StAR-luciferase reporter, SF-1/DAX-1 repression relief. inhibition, % at 6.8 µM;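 active = inhibition above the mean over all tested compounds plus 3 SD, cut at about 3.6% in these data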;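 note: 0% = DAX-1 cells with DMSO and 100% = cells lacking DAX-1 with DMSO; higher inhibition means more luminescence from relief of DAX-1 repression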
hgDAF-12 ag = agonists of H. glycines DAF-12 nuclear receptor | actives 1.8% (n = 370,000) | HEK293 GAL4-hgDAF12 UAS-luciferase reporter, agonist luminescence; normalized to butyrate control | activation, % at 6.8 µM | AID 687014;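 active = activation above a cutoff set at the mean of all screened compounds plus 3 SD, cut at about 10% in these data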;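 note: 0% = DMSO wells and 100% = sodium butyrate wells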
DAX1 inh-2 = inhibits human nuclear receptor DAX1. inhibition, % at 6.75 µM. actives 0.99% (n = 340,000). HEK293 Gal4-DAX1 luciferase reporter, luminescence. P51843;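 active = inhibition above the mean over all tested compounds plus 3 SD, cut at about 4.2% in these data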;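 note: 0% = DAX1-transfected cells with DMSO and 100% = empty-vector control cells with DMSO; inhibition shows as a rise in luminescence from relieved DAX1 repression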
Target sequence (P51843 207-470 limits assumed): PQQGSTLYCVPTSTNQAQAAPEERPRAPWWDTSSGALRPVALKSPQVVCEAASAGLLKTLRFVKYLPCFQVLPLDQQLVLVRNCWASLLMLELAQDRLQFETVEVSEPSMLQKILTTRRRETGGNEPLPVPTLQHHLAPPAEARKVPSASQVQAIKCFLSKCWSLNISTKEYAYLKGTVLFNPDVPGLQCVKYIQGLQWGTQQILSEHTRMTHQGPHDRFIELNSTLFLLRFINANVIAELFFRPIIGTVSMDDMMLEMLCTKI
* marks the source's active call; other numbers are inactive results. Sampled rows, rich in hits. Any-hit rate of the full collection: about 4.1%.

For Cc1ccc(-c2nn(Cc3ccccc3)cc2C(=O)O)cc1 the results were hcDAF12 agonist 3, ssDAF-12 act 0, DAX1 inh-1 0, hgDAF-12 ag 1 and DAX1 inh-2 5.3*.
For c1cc(OCCN2CC2)ccn1 the results were hcDAF12 agonist -1, ssDAF-12 act 0, DAX1 inh-1 -1, hgDAF-12 ag 0 and DAX1 inh-2 2.
For CCCCOC(=O)C1=C(N)OC2=C(C(=O)CCC2)[C@]12C(=O)Nc1ccccc12 the results were hcDAF12 agonist 2, ssDAF-12 act 0, DAX1 inh-1 0, hgDAF-12 ag 4 and DAX1 inh-2 0.
For C=Cn1ccnc1P(=S)(c1ccccc1)c1nccn1C=C the results were hcDAF12 agonist 0, ssDAF-12 act -1, DAX1 inh-1 0, hgDAF-12 ag -4 and DAX1 inh-2 0.
For O=C1NC(=O)N(CCC2=CCCCC2)C(=O)/C1=C/c1ccc(O)cc1 the results were hcDAF12 agonist 0, ssDAF-12 act -1, DAX1 inh-1 0, hgDAF-12 ag -1 and DAX1 inh-2 1.
For COC(=O)C1=Nc2ccccc2/C1=C\c1c(O)n(-c2cc(OC)ccc2OC)c(=O)[nH]c1=O the results were hcDAF12 agonist 5.8*, ssDAF-12 act -1, DAX1 inh-1 0, hgDAF-12 ag 3 and DAX1 inh-2 0.
O=c1[nH]c(=S)[nH]c(O)c1N=Nc1ccc(OC(F)F)cc1 was read as hcDAF12 agonist 1, ssDAF-12 act 0, DAX1 inh-1 2, hgDAF-12 ag 4 and DAX1 inh-2 4.4*.
For CC(C)C1C(C#N)=C(N)Oc2c1c(=O)oc1ccccc21 (stereo not drawn) the results were hcDAF12 agonist 0, ssDAF-12 act -1, DAX1 inh-1 4.0*, hgDAF-12 ag -2 and DAX1 inh-2 0.
`C=CCN1CC[C@]23c4c5ccc(O)c4OC2C(=O)CC[C@@]3(O)[C@H]1C5` (stereo partly drawn) gave hcDAF12 agonist -1, ssDAF-12 act -2, DAX1 inh-1 0 and hgDAF-12 ag 3.
For C[C@H]1CN([C@@H](C)CO)C(=O)CCCn2cc(nn2)CO[C@@H]1CN(C)C(=O)Oc1cccc2ccccc12 the results were hcDAF12 agonist -2, ssDAF-12 act 0, DAX1 inh-1 0 and hgDAF-12 ag 3.
For COc1ccc(NC(=S)NC(NC(=O)CF)C(Cl)(Cl)Cl)cc1[N+](=O)[O-] (stereo not drawn) the results were hcDAF12 agonist -1, ssDAF-12 act -2, DAX1 inh-1 0, hgDAF-12 ag 4 and DAX1 inh-2 4.6*.
Cc1c(C(c2ccc(O)cc2)c2c(O)c3ccccc3oc2=O)c(=O)n(-c2ccccc2)n1C (stereo not drawn) was read as hcDAF12 agonist -1, ssDAF-12 act -1, DAX1 inh-1 0, hgDAF-12 ag -1 and DAX1 inh-2 -1.
C=CCN1C(=O)NC(=O)/C(=C/c2ccc(N(C)C)c(Br)c2)C1=O was read as hcDAF12 agonist 0, ssDAF-12 act -1, DAX1 inh-1 -1, hgDAF-12 ag -2 and DAX1 inh-2 0.
C=CC1C[N+]2(C)CCC1CC2C(O)c1ccnc2ccccc12 (stereo not drawn) was read as hcDAF12 agonist 0, ssDAF-12 act -2, DAX1 inh-1 1 and hgDAF-12 ag 3.
`O=C(Nc1ccccc1)c1c(O)c2c(n(Cc3ccco3)c1=O)CCCC2` gave hcDAF12 agonist 5, ssDAF-12 act 0, DAX1 inh-1 0, hgDAF-12 ag 2 and DAX1 inh-2 4.3*.
For CCCC(C)C1C(C#N)=C(N)Oc2c1c(=O)oc1ccccc21 (stereo not drawn) the results were hcDAF12 agonist -1, ssDAF-12 act -1, DAX1 inh-1 0, hgDAF-12 ag -1 and DAX1 inh-2 1.
Screening c1ccc(CN2CCc3nc4ccccc4cc3C2)cc1 returned hcDAF12 agonist 1, ssDAF-12 act -1, DAX1 inh-1 0, hgDAF-12 ag 12* and DAX1 inh-2 2.
For Clc1cccc(N2Cc3cc(-c4ccccc4)ccc3-n3nncc3C2)c1 the results were hcDAF12 agonist -1, ssDAF-12 act -1, DAX1 inh-1 -4 and hgDAF-12 ag -6.
Screening Cc1ccccc1-n1c(O)c(/C=N/NC(=O)c2ccncc2)c(=O)[nH]c1=O returned hcDAF12 agonist 0, ssDAF-12 act -1, DAX1 inh-1 0, hgDAF-12 ag -1 and DAX1 inh-2 4.4*.
`Cc1nn(Cc2ccccc2Cl)c(Cl)c1C(=O)OCC(=O)NC(=O)NC1CCCCC1` gave hcDAF12 agonist -1, ssDAF-12 act -1, DAX1 inh-1 0, hgDAF-12 ag 1 and DAX1 inh-2 0.
`COc1ccc2c(c1)/C(=C/c1cnc[nH]1)C(=O)N2` gave hcDAF12 agonist 4, ssDAF-12 act 1.1*, DAX1 inh-1 -3, hgDAF-12 ag 0 and DAX1 inh-2 -3.
For C[C@@H]1CNCCN1c1ccc(N2CC[C@H](O)C2)c(C#N)c1 the results were hcDAF12 agonist -2, ssDAF-12 act -1, DAX1 inh-1 0 and hgDAF-12 ag 0.
`C[C@]12C=CC(=O)C=C1C=C[C@@H]1C2CC[C@]2(C)C(=O)CCC12` (stereo partly drawn) gave hcDAF12 agonist -2, ssDAF-12 act -1, DAX1 inh-1 0, hgDAF-12 ag -1 and DAX1 inh-2 1.
Screening CC(Cc1ccccc1Sc1ccccc1O)N(C)C (stereo not drawn) returned hcDAF12 agonist -2, ssDAF-12 act -1, DAX1 inh-1 0, hgDAF-12 ag 3 and DAX1 inh-2 0.
`CC(=O)Nc1ccc(C2CN(C)CC2C(=O)c2ccc(Cl)cc2)cc1` (stereo not drawn) gave hcDAF12 agonist 0, ssDAF-12 act -1, DAX1 inh-1 4.2*, hgDAF-12 ag 1 and DAX1 inh-2 0.
`CCCC1C(C#N)=C(N)Oc2c1c(=O)oc1ccccc21` (stereo not drawn) gave hcDAF12 agonist -2, ssDAF-12 act -1, DAX1 inh-1 1, hgDAF-12 ag 1 and DAX1 inh-2 4.6*.
For CC1OC(OC2C(O)CC(OC3C(O)CC(OC4CCC5(C)C(CCC6C5CCC5(C)C(C7=CC(=O)OC7)C(O)CC65O)C4)OC3C)OC2C)CC(O)C1O (stereo not drawn) the results were hcDAF12 agonist 3, ssDAF-12 act -2, DAX1 inh-1 16*, hgDAF-12 ag -9 and DAX1 inh-2 -4.
For c1ccc2c(CNC3CCCCCC3)c[nH]c2c1 the results were hcDAF12 agonist 5.7*, ssDAF-12 act 0, DAX1 inh-1 0, hgDAF-12 ag 0 and DAX1 inh-2 -1.
CC[N+](C)(CC)CCCCOc1ccc2c(c1)C(=O)c1cc(OCCCC[N+](C)(CC)CC)ccc1-2 was read as hcDAF12 agonist -1, ssDAF-12 act -2, DAX1 inh-1 0, hgDAF-12 ag 3 and DAX1 inh-2 5.5*.
Cc1ccc(OP2(=O)Nc3cc(C)c(C)cc3S2)cc1 (stereo not drawn) was read as hcDAF12 agonist 5.7*, ssDAF-12 act 1, DAX1 inh-1 1, hgDAF-12 ag 4 and DAX1 inh-2 2.
